± gives the standard deviation of the averaged measurements. In all, about 33,000 sequences were measured (“E-score (dimensionless, -0.5 to 0.5)”: median about -0.046, highest 2% from about 0.36 on). This excerpt belongs to a sample that is enriched for the highest values.
System: T1, SpTbr T-box DNA-binding domain (GST fusion)
T1 sequence: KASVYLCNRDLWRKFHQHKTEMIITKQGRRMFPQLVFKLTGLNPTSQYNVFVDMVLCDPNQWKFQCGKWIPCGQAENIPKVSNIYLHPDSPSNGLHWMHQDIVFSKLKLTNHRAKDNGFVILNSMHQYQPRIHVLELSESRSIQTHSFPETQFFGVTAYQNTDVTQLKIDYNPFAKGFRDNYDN
Assay: PBM E-score of 8-mer (E-score (dimensionless, -0.5 to 0.5)); Tbr is Tbrain of the sea star Patiria miniata (Pm) or the sea urchin Strongylocentrotus purpuratus (Sp); higher = stronger binding preference
Conditions: the construct has about 5 more residues each side
In short: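 Each ungapped 8-mer received an enrichment E-score from the Universal PBM Analysis Suite, averaged over duplicate arrays. The proteins were Tbr T-box DNA-binding domains, covering the whole T-box plus about five flanking residues, fused to GST and expressed in BL21 E. coli at 20 °C before glutathione affinity purification. Universal Agilent oligonucleotide arrays were made double-stranded by primer extension and incubated with 200 nM protein in PBS (pH 7.5). The arrays were then scanned and quantified, and every 8-mer was scored from probe intensities.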

Row | Sequence | PBM E-score of 8-mer
1 | CAGTGTTA | 0.31 ± 0.028
2 | GCAGAAGA | -0.218 ± 0.017
3 | ACGCGTGA | 0.407 ± 0.0058
4 | AGGTGAAA | 0.266 ± 0.045
5 | AAAGTGAG | 0.217 ± 0.0053
6 | CACCTGTA | 0.331 ± 0.036
7 | ACGCGCGG | 0.229 ± 0.028
8 | ACGGCTCA | -0.0392 ± 0.022
9 | CGCGTCAC | 0.277 ± 0.039
10 | TATGACAA | 0.0285 ± 0.073
11 | AAGGTGGA | -0.0733 ± 0.085
12 | GCGTCAAA | 0.31 ± 0.029
13 | ATCTGCCG | -0.21 ± 0.071
14 | CGCGTGAA | 0.4208 ± 0.0018
15 | AGTGGAGC | -0.0127 ± 0.11
16 | CTTAACAC | 0.429 ± 0.017
17 | GACACGTA | 0.29 ± 0.0077
18 | TGAGCCAA | -0.229 ± 0.019
19 | AAAGTGAC | 0.367 ± 0.032
20 | ATGTGCGC | 0.211 ± 0.054
21 | GCCCAAGC | -0.24 ± 0.0088
22 | GCTTGCGA | 0.16 ± 0.0045
23 | AGTTGTTA | 0.369 ± 0.04
24 | ATCAGTGG | -0.149 ± 0.015
25 | GCAACACC | 0.439 ± 0.0069
26 | AATCTCTA | -0.14 ± 0.0019

Row | Sequence | PBM E-score of 8-mer
27 | AACACTCG | 0.193 ± 0.0083
28 | CCACTTCG | 0.193 ± 0.017
29 | ACAAGAGG | -0.0502 ± 0.064
30 | CAGATGAC | -0.0314 ± 0.026
31 | GCAGCCCC | -0.15 ± 0.027
32 | TTATTGAA | -0.142 ± 0.024
33 | TCACGCCA | 0.403 ± 0.0053
34 | GCCTTCGC | 0.296 ± 0.0037
35 | GTTTAGCA | 0.102 ± 0.11
36 | CAAGTAGA | -0.0961 ± 0.025
37 | CTCCACAC | 0.37 ± 0.0083
38 | GACCAAAA | -0.133 ± 0.0068
39 | CGTGACGC | 0.192 ± 0.033
40 | GTTGTTGA | 0.239 ± 0.044
41 | CATCGCAA | -0.03 ± 0.019
42 | CGTGAGAA | 0.347 ± 0.016
43 | GGCTAACA | 0.235 ± 0.024
44 | CGAAGCCG | 0.244 ± 0.045
45 | GCTCGCCC | -0.196 ± 0.039
46 | CCAGTATC | -0.199 ± 0.063
47 | AGCTTTGA | -0.239 ± 0.067
48 | CCACTTTC | 0.0779 ± 0.016
49 | CTAATGCA | 0.038 ± 0.071
50 | ATGTGATA | 0.254 ± 0.024
51 | GACGCCCA | -0.0155 ± 0.091
52 | ACTTCACG | 0.312 ± 0.018

Row | Sequence | PBM E-score of 8-mer
53 | GTCTTGGA | -0.322 ± 0.015
54 | AGTTGTGG | 0.164 ± 0.06
55 | TAGCGCGA | 0.3785 ± 0.0014
56 | CGCGCTAA | 0.338 ± 0.0063
57 | CGTGCAAA | 0.146 ± 0.024
58 | CAGAAATG | -0.202 ± 0.012
59 | GCTGTGAA | 0.4045 ± 0.0013
60 | ACGAGTAT | -0.0491 ± 0.014
61 | GCTGACAA | 0.227 ± 0.031
62 | ATTCACGG | 0.259 ± 0.00064
63 | AGTTCACC | -0.00201 ± 0.066
64 | CACCTAGG | 0.392 ± 0.012
65 | ACCGTCTA | -0.0953 ± 0.012
66 | CTCCACAA | 0.136 ± 0.0093
67 | GTGTCAAC | 0.4761 ± 0.0027
68 | ATTAGCAA | -0.0446 ± 0.11
69 | CCAAATAA | -0.267 ± 0.079
70 | CCTCAAGA | -0.0881 ± 0.046
71 | CCCCCCCC | -0.0653 ± 0.059
72 | ATCGAGGC | -0.0694 ± 0.048
73 | AAGTGCGC | 0.194 ± 0.018
74 | TGCGTTAA | 0.208 ± 0.026
75 | CCTCTGCA | -0.1407 ± 0.00062
76 | CGTGCCAA | 0.306 ± 0.03
77 | GGCCACAC | 0.3886 ± 0.00083
78 | GGGTTAAA | -0.213 ± 0.063

Row | Sequence | PBM E-score of 8-mer
79 | CTGGTGCC | 0.141 ± 0.076
80 | AACAATTA | 0.0621 ± 0.089
81 | CGACTGCA | -0.155 ± 0.0016
82 | CAACACCC | 0.433 ± 0.012
83 | CCTTCACC | 0.14 ± 0.013
84 | AAAAGTGT | 0.39 ± 0.016
85 | CACCAATG | 0.179 ± 0.0061
86 | ACTGGAGA | -0.123 ± 0.052
87 | ACACTCTC | 0.3695 ± 0.0036
88 | CGGAGACA | -0.0395 ± 0.021
89 | AGCACTTG | 0.168 ± 0.018
90 | CGCGCGAC | 0.284 ± 0.015
91 | ATGCCAAC | 0.124 ± 0.0029
92 | AGTGTTAC | 0.3741 ± 0.0036
93 | CAACAAGG | 0.0674 ± 0.0062
94 | GAGTTAGC | 0.0856 ± 0.074
95 | AGACAACG | -0.0213 ± 0.033
96 | AATAGCCC | -0.194 ± 0.016
97 | CGTGTCAA | 0.4367 ± 0.0011
98 | TCACACCA | 0.4853 ± 0.0026
99 | CGGGTGAA | -0.3489 ± 0.0032
100 | AACAATGA | 0.0839 ± 0.096
101 | AGGCGCGA | 0.471 ± 0.0037
102 | CCGCTACC | 0.162 ± 0.04
103 | AAGTAGAA | 0.0466 ± 0.046
104 | TCTTAACA | 0.214 ± 0.041

Row | Sequence | PBM E-score of 8-mer
105 | AAGTGTGG | 0.417 ± 0.013
106 | GAACGATC | 0.0814 ± 0.028
107 | GACCTACC | -0.129 ± 0.006
108 | ACGACACC | 0.419 ± 0.02
109 | ATCGTGAG | 0.208 ± 0.0056
110 | GCGCGTCA | 0.265 ± 0.028
111 | AACCTCTA | -0.187 ± 0.065
112 | GAGATGGC | -0.0157 ± 0.0073
113 | ACCGTCCG | -0.0723 ± 0.023
114 | GCGTCGAC | 0.114 ± 0.082
115 | CATAAAGA | -0.0483 ± 0.0071
116 | CGCTCAAA | 0.00388 ± 0.065
117 | AACTTCAC | 0.147 ± 0.036
118 | AGTTCGCC | 0.0613 ± 0.039
119 | ATCACTTC | 0.226 ± 0.033
120 | CAAGTGTA | 0.249 ± 0.051
121 | GTTGTCAA | 0.3671 ± 0.0033
122 | ATATGTTG | -0.00329 ± 0.071
123 | GACAATGA | 0.176 ± 0.0013
124 | GAGATTGC | 0.116 ± 0.014
125 | CAACCCAG | -0.2068 ± 0.00038
126 | CACACAAG | 0.179 ± 0.038
127 | GGACACCA | 0.183 ± 0.045
128 | ATTATAGG | -0.255 ± 0.027
129 | ATCTCTCA | 0.171 ± 0.012
130 | AACTGTTG | 0.241 ± 0.017

Row | Sequence | PBM E-score of 8-mer
131 | AAAACTCC | -0.156 ± 0.054
132 | AGCGGGCA | -0.0395 ± 0.016
133 | CGGTGTAA | 0.216 ± 0.014
134 | TATTTGAA | -0.214 ± 0.013
135 | CGACCCAC | 0.00361 ± 0.024
136 | ACACGTGC | 0.3851 ± 0.0015
137 | ACAAAGCC | -0.0854 ± 0.036
138 | CTCACCAC | 0.218 ± 0.037
139 | CTGTGAAC | 0.4126 ± 0.00049
140 | ACTAAATA | -0.131 ± 0.019
141 | AAGCTTAG | -0.108 ± 0.11
142 | CGACACCA | 0.387 ± 0.014
143 | GGCACCTA | 0.382 ± 0.015
144 | CACCTCAC | 0.444 ± 0.012
145 | ATTTCACG | 0.293 ± 0.04
146 | CGTATGCC | -0.271 ± 0.057
147 | ACACCATA | 0.231 ± 0.071
148 | CGTTGACC | 0.0141 ± 0.0079
149 | ATGCGAAC | 0.154 ± 0.017
150 | ACTAGGTC | -0.14 ± 0.024
151 | ATCGCGCA | 0.151 ± 0.015
152 | CTTCACGA | 0.167 ± 0.043
153 | GTGTCACA | 0.436 ± 0.011
154 | ATGTGGGA | 0.234 ± 0.041
155 | CACCTTTC | 0.379 ± 0.024
156 | CGCCAGCC | 0.0479 ± 0.008

Row | Sequence | PBM E-score of 8-mer
157 | AGCTTTCA | -0.132 ± 0.045
158 | ACACCCGG | 0.317 ± 0.042
159 | GGTGACCA | 0.075 ± 0.05
160 | ACCTGGTA | -0.0333 ± 0.028
161 | CTACTACC | -0.112 ± 0.033
162 | GAAGTGTC | 0.42864 ± 0.00011
163 | CACCGATC | 0.154 ± 0.014
164 | AGTGACAT | 0.277 ± 0.056
165 | AATGACAG | 0.0199 ± 0.049
166 | AGTGTTTG | 0.219 ± 0.041
167 | CACTCTCC | 0.0753 ± 0.021
168 | ATTCGCGC | 0.387 ± 0.012
169 | AGGCGAGC | -0.233 ± 0.11
170 | AGTGTTAG | 0.3895 ± 0.00056
171 | ACGTGTTA | 0.431 ± 0.015
172 | CACACTCA | 0.407 ± 0.0072
173 | CCTATGCG | 0.00647 ± 0.019
174 | CGCGAAGC | 0.324 ± 0.033
175 | CGGTGTCA | 0.398 ± 0.02
176 | ACACTTCG | 0.409 ± 0.0085

Source: the supplement of paper PMC4166925
